Experimental data published in PMC4336329 (PLoS ONE, 2015).
Out of some 310,000 compounds screened, about 14,000 (4.5%) showed an effect of 50% or more. The effect is printed as a negative number. This is one part of a sample in which strong results are shown more often than they occur.

Molecular target: human ether-à-go-go-related gene (hERG) potassium channel (human, UniProt Q12809)
Assay: primary screen, population patch clamp on CHO cells stably expressing hERG; higher = less effect of the substance
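Also: peak tail current of the secondary pulse compared with the same well before compound.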

Chain of human ether-à-go-go-related gene (hERG) potassium channel (Q12809 whole entry, looked up): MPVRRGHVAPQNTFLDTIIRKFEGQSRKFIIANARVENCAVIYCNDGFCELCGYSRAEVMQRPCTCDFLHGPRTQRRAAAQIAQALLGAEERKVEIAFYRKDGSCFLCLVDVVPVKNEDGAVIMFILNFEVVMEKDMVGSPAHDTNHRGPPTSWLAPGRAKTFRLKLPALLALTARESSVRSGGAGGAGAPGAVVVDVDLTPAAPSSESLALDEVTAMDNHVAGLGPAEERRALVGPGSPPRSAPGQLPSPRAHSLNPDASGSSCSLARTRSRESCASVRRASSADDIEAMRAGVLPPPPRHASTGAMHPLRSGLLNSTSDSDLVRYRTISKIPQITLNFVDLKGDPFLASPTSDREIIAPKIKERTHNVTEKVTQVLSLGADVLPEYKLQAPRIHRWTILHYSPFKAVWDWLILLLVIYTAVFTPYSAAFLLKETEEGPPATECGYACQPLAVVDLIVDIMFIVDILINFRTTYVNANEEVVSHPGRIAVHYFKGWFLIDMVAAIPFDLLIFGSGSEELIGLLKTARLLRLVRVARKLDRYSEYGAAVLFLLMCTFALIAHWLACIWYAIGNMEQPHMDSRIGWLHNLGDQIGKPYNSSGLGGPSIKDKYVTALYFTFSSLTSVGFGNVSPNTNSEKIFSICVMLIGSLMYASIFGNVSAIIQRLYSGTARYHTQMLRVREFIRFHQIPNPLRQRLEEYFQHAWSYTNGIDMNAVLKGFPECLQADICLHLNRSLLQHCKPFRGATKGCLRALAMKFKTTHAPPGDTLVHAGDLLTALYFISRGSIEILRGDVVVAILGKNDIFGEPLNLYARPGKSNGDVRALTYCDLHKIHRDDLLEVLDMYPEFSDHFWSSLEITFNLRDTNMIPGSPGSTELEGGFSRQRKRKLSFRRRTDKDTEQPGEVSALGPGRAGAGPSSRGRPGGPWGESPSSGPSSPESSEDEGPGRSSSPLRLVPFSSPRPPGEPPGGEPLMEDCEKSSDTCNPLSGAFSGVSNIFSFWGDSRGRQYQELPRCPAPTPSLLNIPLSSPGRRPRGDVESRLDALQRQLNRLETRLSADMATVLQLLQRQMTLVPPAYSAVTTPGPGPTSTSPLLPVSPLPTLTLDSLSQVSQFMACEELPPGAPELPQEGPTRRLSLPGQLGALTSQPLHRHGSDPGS

| SMILES | hERG current change (%, negative = inhibition) at 10uM |
| --- | --- |
| CCCn1c(CN2CCN(c3cccc(Cl)c3)CC2)nc2c1c(=O)n(C)c(=O)n2C | -63.6% |
| Cc1ccc(NC(=O)C2CCCN(S(=O)(=O)c3ccc4[nH]c(=O)ccc4c3)C2)c(C)c1 (centres unmarked) | 3.65% |
| O=C(c1cc2cc([N+](=O)[O-])ccc2oc1=O)N1CCN(C2CCCCC2)CC1 | -72.5% |
| CCOC(=O)c1sc(NC(=O)CCN2CCOCC2)c(C(=O)OCC)c1C | -2.58% |
| Cc1sc2ncnc(N3CCC(C(=O)NCC(=O)Nc4ccc(F)c(F)c4)CC3)c2c1C | -67.2% |
| O=C(NC(=S)Nc1ccccc1N1CCN(C(=O)c2ccccc2)CC1)c1cccs1 | 9.73% |
| O=S(=O)(Nc1nc2ccccc2nc1Nc1ccc2c(c1)OCO2)c1ccc(F)cc1 | 24.5% |
| CCN(CC)C(=O)CSc1nc2c(sc(=S)n2Cc2ccco2)c(=O)n1-c1ccccc1 | -29.4% |
| O=C(CCCN1CCC(O)(c2ccc(Br)cc2)CC1)c1ccc(F)cc1 | -79.7% |
| Nc1[nH]c2cc([N+](=O)[O-])ccc2c1-c1ccccn1 | 20.1% |
| COc1ccc(S(=O)(=O)N=C2C=C(C)C(=O)C(C)=C2)cc1 | -8.48% |
| c1ccc(-n2c(Sc3cnccn3)nnc2-c2cccs2)cc1 | -33.3% |
| O=C(CN1CCN(C(=O)N2CCOCC2)CC1)Nc1ccc(Br)cc1 | -72.5% |
| COc1ccc(NC(=S)N(CCCN2CCCC(C)C2)Cc2cccs2)cc1 (centres unmarked) | -68.9% |
| CSc1ccc(S(=O)(=O)NCC(=O)OCC(=O)N2CCCC2=O)cc1[N+](=O)[O-] | -9.51% |
| CN(C(=O)COC(=O)C1c2ccccc2Oc2ccccc21)C1CCS(=O)(=O)C1 (centres unmarked) | 4.56% |
| CCc1ccc(/C=C2\Oc3cc(OS(C)(=O)=O)ccc3C2=O)cc1 | 11.8% |
| COC(=O)C1=C(C)N(Cc2ccccc2)C(=S)N[C@H]1c1ccccc1 | -2.64% |
| COc1cc(CNCCN(C)C)ccc1OCc1c(F)cccc1Cl.Cl | -19.6% |
| COc1cc(C(C)=O)ccc1OCCCN1CCC(Cc2ccccc2)CC1.O=C(O)C(=O)O | -77.9% |
| O=C(CCN1C(=O)COc2ccccc21)NCc1cccnc1 | 6.28% |
| CCN(C(=O)C1CCN(c2nc(-c3ccc(OC)cc3)no2)CC1)c1ccccc1 | -24.7% |
| O=C(CSc1ccccc1)Nc1nnc(C2CC2)s1 | 16.9% |

| SMILES | hERG current change (%, negative = inhibition) at 10uM |
| --- | --- |
| O=S(=O)(Nc1nc2ccc(S(=O)(=O)N3CCCC3)cc2s1)c1ccc(F)cc1 | -2.68% |
| CN(C/C(O)=C(\C#N)c1ccccc1)C1CCCCC1 | -0.409% |
| Cc1ccc(NC(=O)Cn2c(-c3ccc(F)cc3)cnc2SCC(=O)Nc2c(C)cccc2C)cc1 | 16% |
| CCOc1ccc(C(=O)N2CCC(C(=O)c3ccc4c(c3)OCCO4)CC2)cc1 | -75.7% |
| Cc1cc(NC(=O)CSc2cc(Cl)ccc2Cl)n(-c2ccccc2)n1 | -20.2% |
| Cc1ccc(N2C(=O)[C@@H]3Cc4ccccc4CN3C2=O)cc1 | -3.34% |
| COc1cccc(NC(=S)N(Cc2ccc(Cl)cc2)Cc2ccc(C(=O)O)cc2)c1 | 25.6% |
| Cc1cccc(C(=O)O/N=C2/CC3CCC2(C)C3(C)C)c1 (centres unmarked) | -11% |
| CCOC(=O)CNC(=S)N(CCCN1CCCCCC1)Cc1cccs1 | -65.8% |
| COc1ccc(NC(=S)N2CCC(Cc3ccccc3)CC2)cc1OC | -45.3% |
| COc1ccc([N+](=O)[O-])cc1NC(=O)CCN1CCN(C)CC1 | 16.3% |
| CCOC(=O)C1CCN(C(=O)CCn2c(=O)c3cccn3c3cccnc32)CC1 | -33.2% |
| CC(C)(C)OC(=O)N1CCC[C@H]1c1nnc(SCc2ccccc2Cl)o1 | -5.07% |
| CCSc1nnc(NC(=O)CSc2nc3c(c(=O)n2CC)SC(C)C3)s1 (centres unmarked) | 6.95% |
| COc1ccc(S(=O)(=O)N2CCOC23CCN(C(=O)c2ccc(Cl)cc2Cl)CC3)cc1 | -68.9% |
| CCOC(=O)C1CCCN(C(=O)c2cc(-c3ccncc3)nc3ccccc23)C1 (centres unmarked) | -32.4% |
| NNC(=O)C1CC1c1ccc(Cl)cc1 (centres unmarked) | 9.11% |
| NNc1nc2sc3c(c2c(=O)[nH]1)CCc1ccccc1-3 | 7.46% |
| NC(=O)c1ccc(NC(=O)COC(=O)C(Cc2ccccc2)NC(=O)c2ccccc2)cc1 (centres unmarked) | -53% |
| Cc1ccc(C(=O)N/C(=C\C=C\c2ccccc2)C(=O)NCc2ccco2)cc1 | -50.3% |
| COc1ccc(-c2nc(CN3CCC(C(=O)NCC4CCCO4)CC3)c(C)o2)cc1OC (centres unmarked) | -20.9% |
| CCC(C)(C)NC(=O)CN(Cc1ccc(OC)cc1)C(=O)CCC(=O)Nc1nccs1 | -4.32% |
| CCCCN1C(N)=NC[C@@H]1c1ccccc1 | -2.61% |

| SMILES | hERG current change (%, negative = inhibition) at 10uM |
| --- | --- |
| CCCCc1c(O)nc2sccn2c1=O | -2% |
| C=CCSc1nc(N)cc(=O)[nH]1 | 0.914% |
| O=C(OC(C(=O)NCc1cccs1)c1ccccc1F)c1ccco1 (centres unmarked) | 20.5% |
| O=C(CN1CCOCC1)Nc1ccc2c(c1)OCO2 | 17.3% |
| FC(F)(F)C1=CC(c2ccc(Cl)cc2)=NCCN1 | -16.1% |
| O=C(CSc1ncccn1)NCc1ccccc1Cl | -2.63% |
| O=C(Cc1ccccc1[N+](=O)[O-])NCc1ccncc1 | 6.57% |
| CC1CN(CC(O)COc2ccccc2C(C)(C)C)CC(C)O1.Cl (centres unmarked) | -10.1% |
| CC(OC(=O)CCc1nc2ccccc2[nH]c1=O)c1ccccc1 (centres unmarked) | -5.1% |
| COc1ccc(Br)cc1CN(C)CC(O)COc1ccc(Br)cc1 (centres unmarked) | -74.6% |
| COc1ccc(NC(=O)CCCN2C(=O)C(c3ccccc3)Oc3cccnc32)cc1OC (centres unmarked) | 1.23% |
| COc1cc(OC)cc(C(=O)NCCSc2c[nH]c3ccccc23)c1 | -17.1% |
| Cc1ccc(-n2c(O)c(C=NCc3ccccn3)c3ccccc3c2=O)cc1 | -3.79% |
| COc1ccccc1OCc1ccc(C(=O)N(C)c2ccccc2)o1 | 7.76% |
| CN1CCN(CCCCOc2ccc(F)cc2)CC1 | 0.265% |
| CCN(CC)CCCNC(=O)c1ccc2c(Cl)c3c(nc2c1)CCCC3 | -48.7% |
| COc1ccc(/C(N)=N/OC(=O)/C=C/c2ccccc2)cc1 | -37.2% |
| COc1ccc(N2CCN(C(=O)c3ccc4c(c3)OCO4)CC2)cc1 | -21.7% |
| Cc1c(C(=O)NNC(=O)c2csc(N3CCOCC3)n2)oc2ccccc12 | -38.7% |
| COc1ccc(C2c3ccc(O)cc3Oc3ncn(CCCO)c(=N)c32)cc1OC (centres unmarked) | -6.28% |
| COc1ccc(C(=O)N/C(=C\c2cn(C)c3ccccc23)C(=O)N2CCN(C)CC2)cc1 | -7.61% |
| CN(C)CCCN(C(=O)c1ccc(S(=O)(=O)N(C)Cc2ccccc2)cc1)c1nc2cc3c(cc2s1)OCO3.Cl | -51.7% |
| CC(C)n1nc(C(=O)N2CCN(S(=O)(=O)c3cccs3)CC2)c2ccccc2c1=O | -28.7% |

| SMILES | hERG current change (%, negative = inhibition) at 10uM |
| --- | --- |
| CCC(=O)c1ccc(OCC(O)CN2CCN(S(=O)(=O)c3ccc(NC(C)=O)cc3)CC2)cc1 (centres unmarked) | -20.5% |
| CN(Cc1ccccc1)S(=O)(=O)c1ccc(Cl)c(C(=O)NCCc2ccccn2)c1 | -61.8% |
| Cl.N=c1sccn1CC(=O)Nc1ccc(Cl)cc1[N+](=O)[O-] | -21% |
| CCOc1ccc(OCCC(=O)N2CCN(S(=O)(=O)c3ccc(F)cc3)CC2)cc1 | -6.61% |
| O=C(Nc1ccc(C(=O)N2CCCCC2)cc1)c1ccc(Br)cc1 | 3.55% |
| CCN1CC(CNCc2cn(-c3ccc(OC)cc3)nc2-c2ccccc2Cl)CC1=O (centres unmarked) | -24.4% |
| O=C(Cc1ccccc1[N+](=O)[O-])NCc1ccc(Cl)cc1 | 5.25% |
| COC(=O)C1Cc2ccccc2CN1S(=O)(=O)c1ccc(C)cc1 (centres unmarked) | 1.57% |
| CC1CCN(CCc2nc3cc(NC(=O)COc4ccc([N+](=O)[O-])cc4)ccc3n2C)CC1 | -68.4% |
| Cc1cc(/C=C(/C#N)C(=O)O)c(C)n1-c1cccc2ccccc12 | 20.1% |
| CCOC(=O)c1nc2cc3n(c(C)c-2c1C)C(C)C(C)=C3C.Cl (centres unmarked) | -42.8% |
| CSc1ccc(/C=C/C(=O)c2ccc(NC(C)=O)cc2)cc1 | 12.6% |
| Cc1ccc(Cc2cnc(N3C(=N)SC(c4ccccc4)C3=O)s2)cc1 (centres unmarked) | 3.87% |
| CC(C)N1CCN(Cc2cccn2-c2nccs2)CC1CCO (centres unmarked) | 10.2% |
| O=C(Nc1ccccn1)c1ccc2c(c1)OCCO2 | 11.5% |
| Cc1ccc(C(=O)c2coc3ccc(O)c(CN(C)C)c23)cc1.Cl | -54.7% |
| CCn1c(SCC(=O)Nc2sc3c(c2C#N)CCCC3)nnc1-c1ccncc1 | -63.5% |
| CCN(CC)S(=O)(=O)c1cccc(NC(=O)CNc2cccc(S(=O)(=O)N3CCCC3)c2)c1 | 5.46% |
| O=C(CSc1nc2[nH]ncc2c(=O)n1-c1ccccc1)c1ccc2c(c1)OCCO2 | -6.39% |
| COc1ccc2ccccc2c1CNC(C)c1ccccc1.O=C(O)C(=O)O (centres unmarked) | -44.4% |
